# Lassa entry inh = Lassa virus entry inhibition; Lassa virus pseudotype entry inhibition, cell reporter; Potency, µM (doses to about 37.9 µM), without a hit: top-dose activity change, negative = inhibition, usual class: inhibitors; actives 1.2% (n = 300,000); calls by dose curve; tested in HEK293 cells; also: potency is read from the fitted curve at half-maximal effect; nearly all actives have a fitted effect of over 50% in size
# HCMV inh = blocks human cytomegalovirus replication | AID 1259415 | activity change, negative = inhibition, % at 57.5 µM | actives 4.5% (n = 410,000) | HFF cells, HCMV-luciferase reporter, 72 h; hits give low values; in the data active = activity change below about -60%; inconclusive = no clear call, values can overlap the other calls; inactive = above about -39%
#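 After 16 h attachment at 37C, HFF cells received test compound and HCMV-luciferase (1 PFU/cell); reporter luminescence read 72 h later, data normalized against buffer-only and known inhibitor Salinomycin.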
# FMDV antiviral = blocks foot and mouth disease virus; actives 1.2% (n = 410,000); Potency, µM (highest dose often 57.9 µM), for inactives: top-dose activity change, negative = inhibition, hits mostly inhibitors; FMDV antiviral cell-based qHTS; calls by dose curve; tested in HEK293T cells; also: read-out not given here; potency is read from the fitted curve at half-maximal effect; nearly all actives have a fitted effect of over 45% in size
# MARV entry inh = blocks Marburg virus binding to or entry into cells | actives 1.8% (n = 300,000) | Marburg virus pseudotyped entry inhibition, cell reporter | Potency, µM (top dose mostly 37.8 µM), without a hit: at the top dose activity change, negative = inhibition, hits mostly inhibitors; calls by dose curve; tested in HEK293 cells; also: potency is read from the fitted curve at half-maximal effect
# HCV inhibitor = HCV inhibition. Potency, µM (series often up to 41.8 µM), for the others: at the top dose activity change, negative = inhibition, hits mostly inhibitors. actives 3.4% (n = 340,000). AID 651820. Huh7.5.1 HCVcc-Cre infection, luciferase reporter, 44 h; active = well fitted inhibition curve with a large enough effect; inconclusive = small, poorly fitted or top-dose-only effect, or another doubt; inactive = no such curve, though single readings can be large or run the other way; also: potency is read from the fitted curve at half-maximal effect
#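 Reporter virus HCVcc-Cre (~0.5 moi) infects cells exposed to compound; seeding density 1,000 cells/well with 4 h settling beforehand. Luminescence, 15 sec read, taken 44 h post-infection following a 15 min RT substrate incubation.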
# * hit, by the source's call; u = inconclusive; x = not tested or not shown; + = active, no number; ! = a repeat was not active; [ ] = another dose, or the depositor's remark. Most compounds without a hit are left out; they make up all but 7.9% or so of the library. % is scaled to controls: 0 for no effect and ±100 for the full control effect.
SMILES,Lassa entry inh,HCMV inh,FMDV antiviral,MARV entry inh,HCV inhibitor
Cc1ccccc1CNC(=O)Nc1ccc2c(c1)N(C)C(=O)c1ccccc1S2,-30.0%[46.1 µM],-96.7*,u,4.2%[46.1 µM],x
CCOC(=O)c1c(NC(=O)CSc2nnc(-c3ccco3)o2)sc(C(C)=O)c1C,-17.1%,-15.8,u,u,u
CC(C)(C)c1ccc(Oc2ccc(NC(=O)c3ccco3)cn2)cc1,x,-103.4*,u,x,7.94µM*
COc1cccc(/C=N/Nc2ncnc3c2ncn3Cc2ccccc2)c1O,7.31µM*,-98.0*,-21.4%,u,u
CC(C)(C)OC(=O)N1CCC(C(=O)Nc2ccc(C(=O)NC3CC3)cc2)CC1,x,-27.3,-14.4%,x,-2.8%
Cc1ccc(NC(=O)c2ccc3oc(=O)c(S(=O)(=O)c4ccccc4)cc3c2)cc1C,18.0%[46.1 µM],21.5,28.2µM*,-0.1%[46.1 µM],x
N=c1n(CCN2CCCC2)c2ccccc2n1CC(O)c1ccco1 (configuration not stated),u,-22.4,-2.1%,u,u
Cc1sc2nc(CN3CCCC3)nc(N3CCN(S(=O)(=O)c4cccs4)CC3)c2c1C,-7.0%,-14.9,-6.8%,14.6µM*!,-17.2%
COc1ccc(/C=N/Nc2nc3ccccc3[nH]2)cc1OC,2.4%,77.4,-16.8%,u,-12.4%
CC(Cc1ccc(O)c(O)c1)(NN)C(=O)O (configuration not stated),x,x,7.0%,x,x
CCOc1ccc(-c2nc3c(s2)CCc2onc(-c4ccc(OC)cc4)c2-3)cc1,x,-60.4*,-14.6%,x,8.6%
COC(=O)C(=Cc1ccccc1[N+](=O)[O-])C(=O)OC,x,-95.9*,15.8µM*,x,u
Cc1ccccc1NS(=O)(=O)c1ccc(C(=O)NNC(=O)c2ccccc2O)cc1,u,-34.4,5.7%,u,u
COc1ccccc1C(=O)NCC(=O)OCc1nnc(-c2ccccc2)o1,x,-3.9,41.9%,x,x
O=C(Nc1ccccc1)Nc1ccc(-n2ccc(C(F)(F)F)n2)cc1,x,3.6,72.3%,x,u
Cc1ccc(-c2nc(CSCC(=O)N3CCN(C(=O)c4ccco4)CC3)c(C)o2)cc1,x,2.9,u,-0.2%,u
COc1ccc(CN2C(=O)C(n3c(C)ccc3C)c3cc(OC(F)(F)F)ccc32)cc1 (configuration not stated),x,-87.9*,x,x,x
COc1cc(OC)cc(-c2cc3c(Nc4cccc(O)c4)nccc3[nH]2)c1,x,24.7,x,x,x
COC(=O)c1ccccc1,x,22.0,x,x,x
Cc1cc(Cl)cc(C)c1OCCn1ccnc1,3.55µM*,u,-22.0%,1.26µM*,-5.7%
Cc1ccc(NC(=O)c2ccc(Cl)c(S(=O)(=O)N3CCCC3)c2)nc1,-12.3%[46.1 µM],u,u,-18.0%,u
O=S(=O)(c1cccc(F)c1)N1CCC(Oc2ccc(-n3cnnn3)cc2)CC1,1.1%[46.1 µM],-95.9*,u,-14.2%[46.1 µM],x
CC(=NNC(=O)c1ccncc1)c1ccccc1O,u,-98.4*,4.8%,3.16µM*,4.47µM*
CN(C)c1ccc(C(=O)/C=C/c2cccnc2)cc1,x,-66.7*,-15.9%,x,-3.1%
Cc1cc(C)cc(OCc2cc(=O)n3c(-c4ccccc4)csc3n2)c1,3.7%[46.1 µM],6.7,0.0%,-0.8%[46.1 µM],x
SMILES,Lassa entry inh,HCMV inh,FMDV antiviral,MARV entry inh,HCV inhibitor
O=C(c1ccc(CSc2nc3ccncc3[nH]2)cc1)N1CCN(c2cccc(Cl)c2)CC1,25.9µM*,-89.6*,u,u,7.94µM*
COC(=O)Cn1cc(/C=N/NC(=O)COc2cccc3cccnc23)c2ccccc21,0.7%,-69.5*,-14.2%,-2.3%,2.2%
CCc1ccc2nc(N(CCCN(C)C)C(=O)c3ccc(S(=O)(=O)N4CCCc5ccccc54)cc3)sc2c1,12.6µM*,-89.2*,u,u,u
Nc1c(-c2nc(-c3cccs3)no2)nnn1-c1cccc(Cl)c1,u,30.8,22.5%,x,x
NS(=O)(=O)c1ccc(CCNC(=O)c2ccc3c(c2)N(Cc2ccccc2)CCS3)cc1,8.1%[46.1 µM],-64.2*,2.8%,0.4%[46.1 µM],-11.9%
CCn1ccc2cc(S(=O)(=O)N3CCC(C(=O)NCc4cccc(C)c4)CC3)ccc21,-0.6%[46.1 µM],6.2,-5.0%,x,x
O=C(CSc1ccc(F)cc1)NC1CCCCC1,x,12.9,76.6%,x,12.8%
Cc1ccc(CSc2ncc(Cl)c(C(=O)NCCc3ccc(S(N)(=O)=O)cc3)n2)cc1,-9.6%[46.1 µM],-24.4,u,-13.5%[46.1 µM],x
COCCNC(=O)[C@@H]1[C@@H](CO)[C@@H]2Cn3c(cccc3=O)[C@H]1N2Cc1cccc(Cl)c1,x,-4.2,x,x,x
COc1ccc(CN(C(=O)CSc2nnc(-c3ccc(F)cc3)o2)c2ccc(F)cc2)cc1,u,-18.1,-7.8%,6.3%,u
CCOC(=O)C1=C(CC)Nc2ccccc2N=C1NC(=O)c1cc(C)on1,x,0.0,5.5%,x,-3.2%
OCC1CCCN(c2ncnc3scc(-c4ccccc4)c23)C1 (configuration not stated),x,-63.2*,-19.2%,x,-12.5%
COc1cccc(C(=O)NCc2nc(-c3cccc(NC(=O)c4ccoc4C)c3)oc2C)c1OC,x,x,20µM*,x,x
COc1ccc2c(c1)Sc1ccccc1N2CCN(C)C,u,x,-11.7%,11.2µM*,u
CCN(CC)c1ccc(C(=C2C=CC(=[N+](CC)CC)C=C2)c2ccccc2)cc1,0.562µM*,-100.0*,3.55µM*,u,u
CCC(CO)Oc1cc(NC(=O)c2ccc([N+](=O)[O-])cc2)c2ncn(C(C)C)c2c1 (configuration not stated),x,-0.7,-23.2%,x,-21.1%
COc1ccc(-c2nn(-c3ccccc3)cc2C(=O)NC(=S)NNC(=O)c2ccncc2)cc1,x,-91.7*,0.0%,x,-22.0%
CC(C)[C@H](NC(=O)c1ccccc1)C(=O)OCC(=O)c1ccc2c(c1)NC(=O)CO2,u,30.2,-22.5%,2.5%,2.0%
COc1ccc2[nH]c(C)c(CCNC(=S)Nc3ccc(C)cc3)c2c1,x,-67.6*,39.5%,x,u
Cc1ccccc1NC(=O)/C(C#N)=C/c1ccc(Cl)cc1Cl,-1.2%[46.1 µM],3.6,60.3%,-15.4%[46.1 µM],x
CCN(CC)c1ccc(/C=C/[N+](=O)[O-])cc1,u,-114.0*,u,u,11.6%
CCSC1=N/C(=C\c2ccc3c(c2)OCO3)C(=O)S1,5.0%,3.6,16.9%,11.2%[46.1 µM],12.3%
CCCCOC(=O)Cn1nnc2sc(-c3ccccc3)cc2c1=O,13.8%[46.1 µM],11.1,-10.8%,24.2%[46.1 µM],x
COC1C(CO)OC(n2c3c(Cl)cccc3c3c4c(c5c6cccc(Cl)c6[nH]c5c32)C(=O)NC4=O)C(O)C1O (configuration not stated),u,-97.6*,-18.9%,u,u
CCOC(=O)C(NC(=O)c1cccc(Cl)c1)(Nc1sc2c(c1C(N)=O)CCC2)C(F)(F)F (configuration not stated),u,-27.1,u,-29.3%,12.6µM*
O=C(NNC(=O)c1cccs1)c1ccc(Cl)nc1,3.4%[46.1 µM],1.7,25.0%,17.8%,-4.5%
